Bioassay records from PubChem.
Sampled rows, rich in hits. Any-hit rate of the full collection: about 19%.
IL1B secr inh = inflammasome signaling inhibition, IL-1 beta readout; activity change, % at 57.5 µM; AID 743279; THP-1 LPS/ATP IL-1B secretion, AlphaLISA, 16 h; stronger effect = lower value; 360,000 compounds, 4.7% hits; in the data active = activity change below about -50%; inconclusive = mostly about -30% to -49%; also: % is scaled to controls: 0 for no effect and ±100 for the full control effect
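THP-1 cells pretreated 1 hr with compounds (up to 57.5 uM final), then stimulated with LPS (250 ng/mL final) plus ATP (1.25 mM final); secreted IL-1B measured by AlphaLISA after 16 hr, decreased signal indicating inhibition.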
DT40 TDP1 CPT = growth inhibition of DT40 Tdp1-/-;hTDP1 cells with camptothecin (screen for TDP1 inhibitors) | chicken DT40 Tdp1-/-;hTDP1 cells + 20 nM CPT, ATP luminescence, 48 h | Potency, µM (highest dose often 46.2 µM), inactives show at the top dose activity change, negative = growth inhibition, usual class: inhibitors | 420,000 compounds, 12% hits | AID 686979; also: potency is read from the fitted curve at half-maximal effect; % is scaled to controls: 0 for no effect and ±100 for the full control effect; nearly all actives have a fitted effect of over 55% in size
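Cell growth measured by CellTiter-Glo luminescence after a minimum 48 h, 37 C compound exposure with 20 nM CPT in Tdp1-knockout DT40 cells stably expressing hTDP1, seeded 400/well; qHTS titration format.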
HepG2 viability = HepG2 cytotoxicity, counter-screen for TGF-b inhibitors; HepG2 CAGA-GFP viability, ATP luminescence, 18 h; Potency, µM (titrated, usually from 46.1 µM), for the others: at the top dose activity change, negative = cytotoxicity, usual class: cytotoxic; 410,000 compounds, 0.76% hits; AID 588856; also: potency is read from the fitted curve at half-maximal effect
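HepG2 CAGA-GFP cells (1000/well, DMEM with 1% FBS) received compound, then TGF-beta at 500 pg/mL final, and were incubated 18 hours at 37 degrees C. Viability was read by CellTiter-Glo luminescence. Media-only wells were set as complete cell-killing and DMSO as no toxicity.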
TGFb inhibitor = blocks TGF-b signaling. HepG2 CAGA-GFP TGF-b/SMAD3 reporter, GFP fluorescence, 18 h; TGF-beta stimulated, 500 pg/mL final. Potency, µM (highest dose often 46.1 µM), inactives show at the highest dose activity, negative = inhibition, usual class: inhibitors. 410,000 compounds, 1.2% hits; also: potency is read from the fitted curve at half-maximal effect; % is scaled to controls: 0 for no effect and ±100 for the full control effect; nearly all actives have a fitted effect of over 65% in size
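HEPG2 CAGA-GFP reporter cells (1000/well, DMEM with 1% FBS) received compounds, then recombinant TGF-beta at 500 pg/mL final for 18 hours at 37 degrees C. Per-cell GFP summed per well was normalised to unstimulated and stimulated DMSO controls before curve fitting.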
DT40 TDP1 no CPT = qHTS for Inhibitors of human tyrosyl-DNA phosphodiesterase 1 (TDP1): qHTS in cells in absence of CPT. DT40 Tdp1-/- hTDP1 cells, no CPT, ATP luminescence, 48 h. Potency, µM (highest dose often 46.2 µM), without a hit: top-dose activity change, negative = growth inhibition, actives largely listed as inhibitors. 420,000 compounds, 15% hits; also: potency is read from the fitted curve at half-maximal effect; % is scaled to controls: 0 for no effect and ±100 for the full control effect; nearly all actives have a fitted effect of over 55% in size
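Growth of hTDP1-complemented DT40 Tdp1-knockout cells is measured by ATP luminescence after at least 48 hr compound exposure at 37 °C, with DMSO substituting for the 20 nM CPT used in the parallel screen.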
TDP1 block = inhibitors of human tyrosyl-DNA phosphodiesterase TDP1 | AID 485290 | 350,000 compounds, 0.28% hits | Potency, µM (highest dose often 130 µM), for the others: at the top dose activity change, negative = inhibition, most hits filed as inhibitors | Q9NUW8 | recombinant TDP1, AlphaScreen DNA substrate cleavage; also: potency is read from the fitted curve at half-maximal effect; % is scaled to controls: 0 for no effect and ±100 for the full control effect; nearly all actives have a fitted effect of over 40% in size
Target sequence (Q9NUW8 whole entry, looked up): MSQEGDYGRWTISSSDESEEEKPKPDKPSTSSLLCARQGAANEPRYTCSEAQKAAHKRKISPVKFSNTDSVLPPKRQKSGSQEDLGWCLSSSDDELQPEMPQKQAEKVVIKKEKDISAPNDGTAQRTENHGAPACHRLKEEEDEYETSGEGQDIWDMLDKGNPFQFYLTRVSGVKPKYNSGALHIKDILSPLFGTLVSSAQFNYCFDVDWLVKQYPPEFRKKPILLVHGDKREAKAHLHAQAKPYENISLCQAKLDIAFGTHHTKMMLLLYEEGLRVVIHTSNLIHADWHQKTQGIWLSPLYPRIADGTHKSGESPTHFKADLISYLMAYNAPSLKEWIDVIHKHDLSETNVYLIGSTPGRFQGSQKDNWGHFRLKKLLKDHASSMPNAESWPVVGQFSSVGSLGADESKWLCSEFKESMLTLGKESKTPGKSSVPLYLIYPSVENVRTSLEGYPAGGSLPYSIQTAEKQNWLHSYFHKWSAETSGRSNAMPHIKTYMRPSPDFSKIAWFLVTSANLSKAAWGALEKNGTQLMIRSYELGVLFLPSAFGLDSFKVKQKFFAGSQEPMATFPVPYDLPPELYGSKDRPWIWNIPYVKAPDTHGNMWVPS
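Compounds were preincubated with Tdp1 (1 nM final) for 15 min at room temperature before substrate (15 nM final) started a 5 min reaction; beads (10 ug/ml final) were then added for 10 min before AlphaScreen detection.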
* hit, by the source's call; ? = inconclusive; . = not tested or not shown; [ ] = remark or other dose. Unless noted, calls follow the shape of the dose curve; as a rule, active = well fitted curve in the direction sought with a large enough effect; inconclusive = small, poorly fitted or top-dose-only effect, or another doubt; inactive = no such curve, though single readings can be large; an effect the other way counts as inactive or inconclusive.

SMILES	IL1B secr inh	DT40 TDP1 CPT	HepG2 viability	TGFb inhibitor	DT40 TDP1 no CPT	TDP1 block
O=C1C2Sc3[nH]c(=O)sc3C(c3cc([N+](=O)[O-])ccc3O)C2C(=O)N1c1ccccc1 (centres undefined)	24.5	10.6%	1.7%	12.7%	-12.6%	1.4%
CCCC(=O)NCCCc1nc2ccccc2n1C(C)C	17.0	?	-12.1%	-4.1%	14.6µM*	3.1%
Cc1ccccc1C(=O)Nc1nc2nc(C)c(C)c(=O)n2[nH]1	.	7.2%	-2.4%	2.8%	-20.5%	2.3%
CN(C)c1ccc(/C=N/NC(=S)NCc2ccco2)cc1	-18.6	?	-23.4%	-16.2%	18.4µM*	10.5%
Cc1ccc(-n2nnnc2SCC(=O)NCC2(N3CCCCC3)CCCCC2)c(C)c1	-57.3*	-23.0%	-30.4%	0.9%	-9.7%	-0.9%[56.1 µM]
CN(CC(=O)Nc1ccc(OC(F)(F)F)cc1)C1CCCCC1	?	?	-8.4%	-3.7%	-10.8%	.
O=C(Nc1ccc(S(=O)(=O)N2CCCCC2)cc1)C1CCCN(C(=O)c2ccc(Cl)cc2)C1 (centres undefined)	1.6	?	-12.4%	?	20.6µM*	-3.1%
Cc1ccccc1OCC(=O)Nc1nnc(SCc2cc(=O)n3cc(Cl)ccc3n2)s1	.	-11.6%	4.0%	?	-19.3%	0.0%
CN(C)S(=O)(=O)c1ccc(NC(=O)C2CCCN(C(=O)c3ccc(Cl)cc3)C2)cc1 (centres undefined)	72.0	?	-17.5%	-21.7%	?	-1.9%
Nc1nnnn1/N=C/C=C/c1ccccc1	-2.4	-3.6%	6.3%	-20.4%	-3.3%	2.1%
CCCCC1(C)Cc2ccccc2C(=S)N1 (centres undefined)	-4.5	23.1µM*	-41.6%	-15.0%	?	7.8%
O=C(CN(C(=O)CNC(=O)c1cccs1)c1cccc(F)c1)NC1CCCC1	-13.5	3.3%	3.5%	4.2%	-0.8%	.
CCOc1ccc(Oc2nc(NCC(C)C)nc(NC(C)(C)C)n2)nn1	.	?	-30.0%	0.0%	?	4.7%
COC(=O)Cn1c(=O)c2c(nc(Br)n2Cc2ccccc2Cl)n(C)c1=O	6.1	?	3.3%	-7.7%	?	1.0%
Cc1cc(C)cc(OCC(=O)Nc2nonc2-c2ccc(Br)cc2)c1	.	?	-3.4%	1.2%	-17.3%	2.9%
CO[C@@H]1/C=C\CC(=O)N2CCC[C@@H]2C(=O)OC[C@H](C)C(=O)OC[C@H]1C	.	.	.	.	.	6.9%[21 µM]
CC(C)c1ccccc1NC(=O)COC(=O)c1cc([N+](=O)[O-])ccc1N1CCOCC1	-19.3	?	-11.5%	1.9%	18.4µM*	.
COCCNC(=O)/C(C#N)=C/c1cc(C(C)C)c(OC)cc1C	-71.0*	?	-4.5%	23.2%	?	6.0%
COc1cc(C2CC(c3cccs3)=NN2C(=O)CCl)ccc1OC(F)F (centres undefined)	-103.0*	4.61µM*	6.31µM*	6.31µM*	4.11µM*	6.1%
O=C(NC1CCCCC1)C(C1CC1)n1c(=O)c(-c2ccccc2)nc2ccccc21 (centres undefined)	-10.2	?	.	.	16.4µM*	.
O=c1c2ccccc2c(C=Nc2cccc(O)c2)c(O)n1-c1ccc2c(c1)OCO2	?	6.51µM*	-79.3%	?	11.6µM*	-7.8%
O=C(NC1CCCCC1)C(c1ccnc2ccccc12)n1c(=O)c(-c2ccco2)nc2ccccc21 (centres undefined)	-11.9	13µM*	.	.	13µM*	.
COc1cc(C2C(=O)N(C3CCCCC3)CC(=O)N2C2CCCC2)ccc1OC(C)C (centres undefined)	.	-13.1%	-11.3%	1.8%	-11.4%	7.8%
Cc1ccc2[nH]c(CSc3nnc(NC(=O)COc4ccccc4C)s3)cc(=O)c2c1	.	?	0.9%	6.1%	?	2.7%
COCc1cc(=O)[nH]c(Nc2nc3ccc(C)cc3o2)n1	-18.9	4.61µM*	-4.1%	?	4.61µM*	13.4%
SMILES	IL1B secr inh	DT40 TDP1 CPT	HepG2 viability	TGFb inhibitor	DT40 TDP1 no CPT	TDP1 block
O=C(Nc1ccc(Cl)cn1)C1CCCN(c2ncnc3c2nc2n3CCCCC2)C1 (centres undefined)	-9.8	20.6µM*	0.7%	-7.4%	20.6µM*	8.3%
CC1(C)CC(=O)CC2(C1)NCC(c1ccccc1)c1c2[nH]c2ccccc12 (centres undefined)	-68.5*	?	-15.5%	-17.5%	?	0.0%
O=C(NC(=S)NCc1ccco1)c1ccccc1[N+](=O)[O-]	16.4	-0.2%	2.5%	-7.0%	11.8%	.
CCCCc1cc2c(cn1)C(=O)C(C)(OC(C)=O)C(=O)C2 (centres undefined)	.	.	.	.	.	4.9%[21 µM]
CCOC(=O)N1CCC(NC(=O)c2cc3c(=O)n(C)c4ccccc4c3n2C)CC1	-5.4	20.6µM*	-7.8%	-1.8%	?	7.9%
O=C(Cc1ccccc1)Nc1ncccn1	20.5	7.9%	-4.5%	-8.2%	4.2%	-1.1%
COc1ccc(-c2nc3ccccc3n3c(-c4ccccc4)c4c(=O)n(C)c(=O)n(C)c4c23)cc1	.	0.6%	21.9%	7.2%	-18.9%	1.1%
O=C(NCc1ccccc1)C(c1ccccc1)n1c(=O)c(-c2ccco2)nc2ccccc21 (centres undefined)	-18.8	?	.	.	20.6µM*	.
COC(=O)c1c(NC(=O)CN2C(=O)NC3(CCCCC3C)C2=O)sc2c1CCC2 (centres undefined)	-52.3*	?	2.0%	15.7%	?	-1.2%
NC(=O)n1c(O)c(C(=O)c2cccs2)c2cc(Cl)ccc21	.	-9.2%	.	.	?	25.9%
O=C(OCC1OC(OC(=O)c2cc(O)c(O)c(OC(=O)c3cc(O)c(O)c(O)c3)c2)[C@@H](OC(=O)c2cc(O)c(O)c(OC(=O)c3cc(O)c(O)c(O)c3)c2)C(OC(=O)c2cc(O)c(O)c(OC(=O)c3cc(O)c(O)c(O)c3)c2)C1OC(=O)c1cc(O)c(O)c(OC(=O)c2cc(O)c(O)c(O)c2)c1)c1cc(O)c(O)c(OC(=O)c2cc(O)c(O)c(O)c2)c1 (some centres undefined)	.	.	.	.	.	23.7%[56.1 µM]
CCOc1ccc(N/C(=N/c2nc(C)cc(C)n2)NC(=O)CC)cc1	0.0	?	-17.4%	?	?	0.0%
COc1ccc(/C(CC2OC(=O)c3ccccc32)=N\NC(N)=O)cc1 (centres undefined)	25.1	4.6%	8.2%	-2.5%	9.5%	6.0%
